Screening results: PubChem, Sanford-Burnham Center for Chemical Genomics
Peg3 promoter = reduces Peg3 promoter-driven luciferase expression in HeLa. HeLa PEG-Prom luciferase reporter, luminescence, overnight. inhibition, % at 20 µM. 1.7% of 360,000 active. AID 588405;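 active = inhibition of at least 50% at 20 µM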
TROY signal inh = blocks TROY-dependent signaling in reporter cells. Q293 LMP1-TROYcd NF-kB luciferase reporter, 4 h. inhibition, % at 10 µM. 0.98% of 360,000 active;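 active = compounds whose plate-normalised and pattern-corrected inhibition of the luciferase reporter signal at the single screening dose is 50% or more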
CF NFkB inh = cystic fibrosis NF-kB activation inhibition; inhibition, % at 5 µM; KKLEB NF-kB-GFP reporter, PAF-induced, GFP fluorescence overnight; AID 588850; 0.86% of 360,000 active;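 active = at least 50% inhibition at 5 µM, scaled per plate between neutral and stimulator controls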;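 also: PAF is a Pseudomonas aeruginosa culture filtrate used as stimulus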
TWEAK-Fn14 inh = blocks TWEAK-Fn14 interaction in a reporter cell assay | TWEAK-stimulated Fn14 reporter cells, luciferase luminescence, 8 h | inhibition, % at 10 µM | 2% of 360,000 active | AID 1159606; in the data active = inhibition above about 50%
HIF-2a inh = inhibitors of HIF-2a; 0.72% of 360,000 active; inhibition, % at 18.8 µM; 786-0 RCC cells HIF-2a reporter, luciferase luminescence, overnight;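 active = inhibition of the luminescence signal of 40% or more relative to plate controls, in a single-dose primary screen at 18.75 µM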
KKLEB cytotox = CF airway cell cytotoxicity counter-screen. 0.36% of 360,000 active. AID 602141. KKLEB CF airway cells viability, ATPlite luminescence, overnight; active compounds read low; cells stimulated with P. aeruginosa culture filtrate. activity change (cytotoxicity), % at 5 µM;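 active = corrected activity change at or below -50% at 5 µM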
A number is an active result; . = inactive; / = not tested or not shown. This is a sample that favours compounds with a hit; in the whole collection about 4% have one here.

SMILES	Peg3 promoter	TROY signal inh	CF NFkB inh	TWEAK-Fn14 inh	HIF-2a inh	KKLEB cytotox
COc1ccc(/C=N/NC(=O)c2ccc3ccccc3c2)cc1OS(=O)(=O)c1ccc(NC(C)=O)cc1	61.5	.	61.1	52.4	.	.
COc1cccc2sc(Nc3nc4ccc(NC(C)=O)cc4s3)nc12	.	.	.	50.6	.	.
COCC(=O)OC1CCn2c1nc1c2C(=O)C(C)=C(NC(C)=O)C1=O (configuration not stated)	84.9	54.5	91.3	101.3	.	-68.3
CCOC(=O)N1CCC2(CC1)CC(=O)c1cc(O)ccc1O2	.	.	.	63.5	.	.
COCCNC(=O)C1(C)CCN(C(=O)c2ccc(C(F)(F)F)nc2C)C1 (configuration not stated)	.	.	.	.	.	.
O=C(NCCC(F)(F)F)c1cccc2c(-c3ccc(F)c(F)c3)coc12	.	.	.	.	.	.
O=C(Nc1nc2cc3c(cc2s1)OCO3)c1ccco1	.	56.4	.	89.7	.	.
O=S(=O)(Nc1ccccc1F)c1ccc(Cl)nc1	.	.	.	.	.	.
Cc1ccc(-c2ccc(CCC(=O)O)n2NC(=O)c2ccco2)cc1	.	/	.	77.0	.	.
O=S(=O)(Nc1ccccc1)C1CCCCC1	.	.	.	.	.	.
C[C@H](CO)N1C[C@H](C)[C@@H](CN(C)Cc2ccccc2)Oc2c(NS(=O)(=O)c3cn(C)cn3)cccc2C1=O	.	.	.	.	.	.
CCOC(=O)c1c(C)nc2c(C)cccn12	.	/	.	83.7	.	.
COc1ccc(OC)c(S(=O)(=O)NC2CC(=O)N(c3ccc(C)c(C)c3)C2)c1 (configuration not stated)	.	.	.	.	.	.
N/C(=N\NC(=O)Nc1ccc(Cl)cc1)c1ccccn1	.	64	.	.	.	.
CCCCCCCCSc1nnc(/N=C/N(C)C)s1	.	.	.	.	.	.
CCc1nc2ccc(C(=O)NCc3ccc4c(c3)OCO4)cn2c1N(C)C(=O)Cc1ccccc1	.	.	.	.	.	.
Cc1ccc(NC(=O)c2cnc(N3CCN(c4ccccn4)CC3)c3ccccc23)c(Br)c1	89.9	68.1	.	92.8	.	.
Cn1cc(CN2CCCC(C(=O)Nc3cccc(-c4cc5ccccc5[nH]4)c3)C2)cn1 (configuration not stated)	56	.	.	.	.	.
CCN(CC)CCNC(=O)c1ccc(Cl)c(S(=O)(=O)N2CCCCCC2)c1	.	.	.	.	.	.
CC(C)Oc1ccc(C(CCNCc2ccc(O)cc2)c2ccccc2)cc1 (configuration not stated)	106	.	.	.	.	.
COc1ccccc1C(=O)NCCC(=O)NC1CCC(C)CC1 (configuration not stated)	.	.	.	.	.	.
CCOC(=O)c1sc(N(Cc2ccccc2)C(=O)COC(=O)c2ccccc2O)nc1C	.	.	.	.	.	.
COc1ccccc1C(=O)Nc1nc(-c2ccc(S(=O)(=O)N3CCOCC3)cc2)cs1	95	65	.	107	.	.
Cc1ccc2sc(N(CCCN(C)C)C(=O)c3nc4ccccc4s3)nc2c1C	.	.	.	.	.	.
CCCCc1ccc(NC(=O)c2cnccn2)cc1	.	.	.	64.4	.	.
SMILES	Peg3 promoter	TROY signal inh	CF NFkB inh	TWEAK-Fn14 inh	HIF-2a inh	KKLEB cytotox
O=C(NN=C(c1ccccc1)c1ccccn1)c1ccccc1	.	.	.	.	.	.
CN1CCN(/N=C/c2ccc(N(c3ccccc3)c3ccccc3)cc2)CC1	96.8	64.2	.	.	90.3	.
CCN(CC)S(=O)(=O)c1ccc2[nH]cc(C(=O)NCCC3=CCCCC3)c(=O)c2c1	.	.	.	59	.	.
CC(=O)c1cc2c(C)c(C(=O)c3ccccc3)oc2cc1O	.	.	.	54.6	.	.
CC1OC(Nc2ccc(N=Nc3ccccc3)cc2)C(O)C(O)C1O (configuration not stated)	.	.	.	.	.	.
O=C(COC(=O)c1ccc2ccccc2n1)NC1CCCCC1	.	.	.	.	.	.
CC(C)=CCc1c(O)cc2oc3c(CC=C(C)C)c(O)c(O)c(CC=C(C)C)c3c(=O)c2c1O	.	58.2	.	81.7	.	.
N/C(=N\OC(=O)COc1ccc(Cl)cc1Cl)c1ccccn1	.	.	.	56	.	.
C[C@H](CO)N1C[C@H](C)[C@@H](CN(C)S(=O)(=O)c2cn(C)cn2)Oc2cc(Br)ccc2S1(=O)=O	.	.	.	.	.	.
COc1ccc(-c2cnc3c(NC=O)cc(-c4cc(OC)c(OC)c(OC)c4)cn23)cc1OC	64.8	.	.	.	.	.
CSc1ncc(Cl)c(C(=O)Nc2cccc3ccccc23)n1	.	.	.	.	.	.
CCc1cccc(NC(=O)Cn2c(=O)n(CCC(=O)NCC3CCCO3)c(=O)c3cc(OC)c(OC)cc32)c1 (configuration not stated)	.	.	.	.	.	.
CCN(Cc1ccccc1)S(=O)(=O)c1ccc(C(=O)N(CCCN(C)C)c2nc3c(C)c(C)ccc3s2)cc1	93	.	.	.	.	.
CSc1ncccc1C(=O)Nc1cccc(S(=O)(=O)N2CCCCC2)c1	.	.	.	.	.	.
O=[N+]([O-])c1ccc(N/N=C/c2sc(N3CCOCC3)nc2-c2ccccc2)c(S(=O)(=O)Nc2ccc(Cl)cc2)c1	54	59	.	61	.	.
CCOc1ccc2nc(NC(=O)c3ccco3)sc2c1	.	.	.	58.7	.	.
CCN(c1ccccc1)S(=O)(=O)c1cccc(C(=O)N(C)CC(=O)Nc2ccc(F)c(F)c2F)c1	.	.	.	.	.	.
Cc1c(CCOC(=O)C23CC4CC(CC(C)(C4)C2)C3)sc[n+]1Cc1ccccc1	.	.	.	.	.	.
O=C(Oc1cncc(Cl)c1)c1ccco1	.	.	.	.	.	.
COc1ccc(CNC(=O)C(c2ccc(C)o2)N(Cc2cccs2)C(=O)Cc2cccs2)cc1 (configuration not stated)	59.5	.	.	.	.	.
NC(Cc1ccc(Cl)cc1)c1csc(NC(=O)Nc2ccccc2)n1 (configuration not stated)	100.8	.	.	.	.	.
Cc1ccc(Nc2nc(N)nc(N)c2N=O)cc1Cl	/	.	/	.	.	/
O=C(NC1CCCCC1)N(Cc1nc2ccccc2c(=O)[nH]1)C1CCCCC1	.	.	.	.	.	.
Cc1nn2c(N)c(C#N)cnc2c1-c1ccc(Cl)cc1	.	.	.	.	.	.
Cc1ccc2cc(/C=N/NC(=O)c3ccccc3O)c(Cl)nc2c1	.	64.9	.	.	.	.
